Results taken from PubChem BioAssay AID504832 (National Center for Advancing Translational Sciences (NCATS), 2011).
About 18,000 (5.8%) of roughly 310,000 compounds were called active. Roughly 22% stayed inconclusive and do not appear here. The sample holds actives, similar compounds and a random draw of the others, so the mix is not that of the screen. Values without a mark were called inactive. Calls follow the shape of the dose curve; as a rule, active = well fitted inhibition curve with a large enough effect; inconclusive = small, poorly fitted or top-dose-only effect, or another doubt; inactive = no such curve, though single readings can be large or run the other way.

experiment: Primary qHTS for delayed death inhibitors of the malarial parasite plastid, 48 hour incubation; settings: P. falciparum luciferase growth in erythrocytes; series mostly up to 28.7 µM; activity change, negative = inhibition: at the top concentration
Procedure, shortened: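 Firefly luciferase activity from engineered P. falciparum reports growth; inhibitors lower the luminescent signal. Cultures contained 2% hematocrit erythrocytes at 0.1% final parasitemia.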
% is scaled to controls: 0 for no effect and ±100 for the full control effect; potency is read from the fitted curve at half-maximal effect.

Compound	activity change, negative = inhibition [%]	Potency
Cc1ccc(S(=O)(=O)N2CCOCC2)cc1C(=O)NC(=S)N(Cc1ccccc1)C(C)C	-2.96	–
Clc1ccc(CN2CCCCCC2)cc1Cl	6.3	–
COc1ccc(C(=O)N2CCCC(C(=O)c3ccccc3OC)C2)cc1OC (stereo not drawn)	5.51	–
O=C(N[C@@H](Cc1c[nH]c2ccccc12)C(=O)O)OCC1c2ccccc2-c2ccccc21	14.7	–
Cc1c(CCOC(=O)c2cc([N+](=O)[O-])ccc2Cl)sc[n+]1CCCCS(=O)(=O)[O-]	3.97	–
COc1cc(C(=O)N/C(=C\c2cn(C)c3ccccc23)C(=O)N2CCOCC2)cc(OC)c1OC	-20.3	–
CC(CCc1ccccc1)NC(=O)c1cnc(Cl)c(Cl)c1 (stereo not drawn)	5.45	–
Cn1c(-c2ccc(F)cc2)cnc1SCC(=O)NCc1ccco1	-15.9	–
CN(C)CCn1c2c(c(SCC(=O)NCc3ccccc3)nc1=O)CCC2	2.52	–
CC1C(=O)N2CCCc3cc(S(=O)(=O)NCc4ccc(F)cc4)cc1c32 (stereo not drawn)	-1.55	–
COc1cccc(N(Cc2nnc3n2CCCCC3)C(=O)Nc2ccccc2F)c1	6.97	–
CC#CC[N+](C)(C)CCCCCC	–	10.4 µM (active)
COc1ccc(Cl)cc1NC(=O)C1CC(=O)N(c2ccc(F)cc2)C1 (stereo not drawn)	8.24	–
COc1ccccc1C(=O)NCCC(=O)NC1=NCCS1	13.4	–
CSc1ncc(C(=O)Nc2ccc(C)cc2C)c(C)n1	-3.49	–
CCOC(=O)C1CCN(S(=O)(=O)c2c(C)noc2C)CC1	24.2	–
CN(Cc1ccccc1)C(=O)c1ccc(COc2ccccc2)cc1	21	–
NC(=O)Cn1cc(/C=N\NS(=O)(=O)c2ccccc2)c2ccccc21	43.9	–
Cc1c(C)c2cc3c4c(oc3c(C)c2oc1=O)CCCC4	22	–
COc1ccc(Cc2nc(-c3ccccn3)no2)cc1OC	54.6	–
CC(C)c1nnc(NC(=O)COC(=O)/C=C/c2ccc([N+](=O)[O-])cc2)s1	18.6	–
Cc1ccc2nnn(Cc3cccc(C(C)(C)C)c3O)c2c1	–	11.7 µM (active)
CCCCCC(=O)NC(=S)NNC(=O)c1ccc([N+](=O)[O-])cc1	11.8	–
CCOc1ccc(NC(=O)NNC(=O)c2ccc(Cl)cc2Cl)cc1	8.64	–
CCc1noc(C)c1C(=O)Oc1ccc(N(C)S(=O)(=O)c2ccc(C)c(C)c2)cc1	5.45	–
Clc1ccc(C[n+]2cc(-c3ccccc3)n3c2CCC3)cc1	–	1.04 µM (active)
CCOc1ccccc1NC(=O)CCS(=O)(=O)c1cccc2nsnc12	1.11	–

Compound	activity change, negative = inhibition [%]	Potency
CC(=O)Nc1ccc(NC(=O)[C@@H](NC(=O)c2cccc(C)c2)C(C)C)cc1	11.3	–
COc1ccccc1NC(=O)c1cc(Cl)nnc1Cl	-20.4	–
O=C(O)[C@@H]1CCCN1c1ncnc2sc3c(c12)CCC3	6.15	–
CC(=O)c1sc(NC(=O)CCCOc2ccccc2C)nc1C	9.54	–
COc1ccc(Cc2nnc(NC(=O)c3ccc(OC)cc3OC)s2)cc1	–	1.65 µM (active)
Cc1nn(C(C)C(=O)NCCC2=CCCCC2)c(=O)c2nn(-c3ccccc3)c(C)c12 (stereo not drawn)	-12.9	–
C[C@@H](NC(=O)c1nc[nH]c1C(=O)N1CCN(C(=O)OC(C)(C)C)CC1)c1ccccc1	-19.3	–
O=C(Nc1ccc2c(c1)OCCO2)c1ccc(Cl)c(S(=O)(=O)N2CCCCC2)c1	–	6.57 µM (active)
Cc1nonc1NC(=O)c1ccccc1Br	11.3	–
Cc1ccccc1-n1nc(SCC(=O)O)sc1=S	6.96	–
COC(=O)c1cc(NC(=O)c2nn(C)c(=O)c3ccccc23)cc(C(=O)OC)c1	23	–
O=C(CC1N=C2c3ccccc3N=C(SCc3ccccc3Cl)N2C1=O)NCc1ccco1 (stereo not drawn)	–	4.65 µM (active)
Cc1noc(C)c1CCC(=O)N1CCCC(CO)(Cc2ccccc2)C1 (stereo not drawn)	-13	–
O=C(CNCc1cccs1)Nc1cc(S(=O)(=O)N2CCCC2)ccc1Cl	-41.9	–
Cn1c(CNC(=O)c2ccco2)nnc1SCC(=O)N1CCN(c2ccccc2)CC1	12.7	–
O=C(C[n+]1cc(Br)cc2ccccc21)c1ccc(F)cc1	–	11.7 µM (active)
CC(C)(C)c1ccc(Cn2nnc3c(=O)[nH]c(C4CCCN(C(=O)c5ccco5)C4)nc32)cc1 (stereo not drawn)	–	0.828 µM (active)
CC(=O)c1cccc(NC(=O)CN2C(=O)c3cccnc3Oc3ccc(Cl)cc32)c1	–	13.1 µM (active)
COc1ccc(-c2[nH]ncc2/C=N/NC(=O)c2cc(Br)ccc2O)c(OC)c1	-3.08	–
COC(=O)c1cccc(N(C(=O)CNC(=O)c2cccs2)C(C(=O)NCC2CCCO2)c2ccc(OC)c(OC)c2)c1 (stereo not drawn)	-17.6	–
CC(C)c1c(C(=O)N/N=C/c2ccc(-c3ccccc3)cc2)nnn1-c1nonc1N	13.7	–
C#CC(CCN1CCCCC1)(OC)c1ccccc1 (stereo not drawn)	131	–
Cc1nn(CCCC(=O)NCc2ccccc2Cl)c(=O)c2nccn12	-1.54	–
Cc1cc(C)c(C#N)c(SCc2ccc3c(c2)OCO3)n1	6.16	–
CCOC(=O)C1(CCOC)CCN(Cc2ccc(C(=O)OC)cc2)CC1	–	10.4 µM (active)
CC1(C)Cc2cccc(OCC(=O)NCc3ccccc3)c2O1	4.57	–
